# Results taken from PubChem BioAssay AID1159580 (chemical genetic matrix, 2015).
# Among all 5,500 compounds or so, about 2,000 (36%) were called active. Inconclusive results (about 18%) are left out. Some of the results follow. Values without a mark were called inactive. No stated cut-off is given here; in the data, active means normalized growth mostly below about 0.91 (no sharp cut-off); inconclusive means no clear call, values can overlap the other calls; inactive means mostly above about 0.92.
# Experiment: chemical genetic growth profiling, strain panel (AID 1159580);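 further: tested at 20 µM; growth read once vehicle control cultures reached saturation at 30 °C; 1 = growth at the plate median or of vehicle wells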
# Conditions: growth OD
smiles,measurement,setting,value
Cc1cc2cc3c(C)cc(=O)oc3c(C)c2o1,normalized growth,"S. cerevisiae deletion strains, locus YKL009W, strain mrt4, stronger effect = lower value",0.894
same,normalized growth,"S. cerevisiae deletion strains, locus YKL068W, stronger effect = lower value",1.01
same,normalized growth,"S. cerevisiae deletion strains, locus YKL085W, strain MDH1 (second series), stronger effect = lower value",0.992
same,normalized growth,"S. cerevisiae deletion strains, locus YKL085W, strain MDH1, stronger effect = lower value",0.992
same,normalized growth,"S. cerevisiae deletion strains, locus YKL160W, strain elf1, stronger effect = lower value",0.951
same,normalized growth,"S. cerevisiae deletion strains, locus YKL190W, strain CNB1, stronger effect = lower value",0.981
same,normalized growth,"S. cerevisiae deletion strains, locus YKR001C, strain vps1, stronger effect = lower value",0.916
same,normalized growth,"S. cerevisiae deletion strains, locus YKR026C, strain gcn3, stronger effect = lower value",0.987
same,normalized growth,"S. cerevisiae deletion strains, locus YKR091W, strain srl3, stronger effect = lower value",1.01
same,normalized growth,"S. cerevisiae deletion strains, locus YLL001W, strain dnm1, stronger effect = lower value",0.993
same,normalized growth,"S. cerevisiae deletion strains, locus YLL026W, stronger effect = lower value",0.981
same,normalized growth,"S. cerevisiae deletion strains, locus YLL041C, strain sdh2, stronger effect = lower value",1.01
same,normalized growth,"S. cerevisiae deletion strains, locus YLR027C, strain aat2, stronger effect = lower value",1
same,normalized growth,"S. cerevisiae deletion strains, locus YLR039C, strain RIC1, stronger effect = lower value",0.927
same,normalized growth,"S. cerevisiae deletion strains, locus YLR058C, strain SHM2, stronger effect = lower value",0.971
same,normalized growth,"S. cerevisiae deletion strains, locus YLR102C, strain apc9, stronger effect = lower value",0.994
same,normalized growth,"S. cerevisiae deletion strains, locus YLR113W, strain HOG1, stronger effect = lower value",1.02
same,normalized growth,"S. cerevisiae deletion strains, locus YLR221C, strain rsa3, stronger effect = lower value",0.947
same,normalized growth,"S. cerevisiae deletion strains, locus YLR258W, strain gsy2, stronger effect = lower value",0.956
same,normalized growth,"S. cerevisiae deletion strains, locus YLR262C, strain YPT6 (second series), stronger effect = lower value",0.994
same,normalized growth,"S. cerevisiae deletion strains, locus YLR262C, strain YPT6, stronger effect = lower value",0.912
same,normalized growth,"S. cerevisiae deletion strains, locus YLR268W, strain sec22, stronger effect = lower value",0.898
same,normalized growth,"S. cerevisiae deletion strains, locus YLR320W, strain mms22, stronger effect = lower value",0.909
same,normalized growth,"S. cerevisiae deletion strains, locus YLR330W, strain CHS5, stronger effect = lower value",0.984
same,normalized growth,"S. cerevisiae deletion strains, locus YLR342W, strain FKS1 (second series), stronger effect = lower value",0.915
same,normalized growth,"S. cerevisiae deletion strains, locus YLR342W, strain FKS1, stronger effect = lower value",0.994
same,normalized growth,"S. cerevisiae deletion strains, locus YLR357W, strain rsc2, stronger effect = lower value",1.1
same,normalized growth,"S. cerevisiae deletion strains, locus YLR370C, strain arc18, stronger effect = lower value",0.986
same,normalized growth,"S. cerevisiae deletion strains, locus YLR371W, strain rom2, stronger effect = lower value",0.99
same,normalized growth,"S. cerevisiae deletion strains, locus YLR384C, strain iki3, stronger effect = lower value",1
same,normalized growth,"S. cerevisiae deletion strains, locus YLR418C, strain cdc73, stronger effect = lower value",0.83 (active)
same,normalized growth,"S. cerevisiae deletion strains, locus YML016C, strain PPZ1, stronger effect = lower value",0.951
same,normalized growth,"S. cerevisiae deletion strains, locus YML032C, strain rad52, stronger effect = lower value",0.8 (active)
same,normalized growth,"S. cerevisiae deletion strains, locus YML120C, strain ndi1, stronger effect = lower value",0.996
same,normalized growth,"S. cerevisiae deletion strains, locus YML124C, strain tub3, stronger effect = lower value",0.986
same,normalized growth,"S. cerevisiae deletion strains, locus YMR058W, strain fet3, stronger effect = lower value",0.945
same,normalized growth,"S. cerevisiae deletion strains, locus YMR078C, strain ctf18, stronger effect = lower value",0.974
same,normalized growth,"S. cerevisiae deletion strains, locus YMR125W, strain sto1, stronger effect = lower value",1.11 [resistant] (active)
same,normalized growth,"S. cerevisiae deletion strains, locus YMR129W, stronger effect = lower value",1.02
same,normalized growth,"S. cerevisiae deletion strains, locus YMR205C, strain PFK2, stronger effect = lower value",1.03
same,normalized growth,"S. cerevisiae deletion strains, locus YMR223W, strain ubp8, stronger effect = lower value",0.936
same,normalized growth,"S. cerevisiae deletion strains, locus YMR231W, strain pep5, stronger effect = lower value",1
same,normalized growth,"S. cerevisiae deletion strains, locus YMR263W, strain SAP30, stronger effect = lower value",0.908
same,normalized growth,"S. cerevisiae deletion strains, locus YMR307W, strain GAS1, stronger effect = lower value",0.887
same,normalized growth,"S. cerevisiae deletion strains, locus YNL067W, strain RPL9B, stronger effect = lower value",0.897
same,normalized growth,"S. cerevisiae deletion strains, locus YNL071W, strain lat1, stronger effect = lower value",0.931
same,normalized growth,"S. cerevisiae deletion strains, locus YNL128W, strain TEP1, stronger effect = lower value",0.975
same,normalized growth,"S. cerevisiae deletion strains, locus YNL153C, strain GIM3, stronger effect = lower value",0.918
same,normalized growth,"S. cerevisiae deletion strains, locus YNL183C, strain NPR1, stronger effect = lower value",0.924
same,normalized growth,"S. cerevisiae deletion strains, locus YNL209W, strain ssb2, stronger effect = lower value",0.981
same,normalized growth,"S. cerevisiae deletion strains, locus YNL233W, strain BNI4, stronger effect = lower value",0.885
same,normalized growth,"S. cerevisiae deletion strains, locus YNL248C, strain rpa49, stronger effect = lower value",0.861 (active)
same,normalized growth,"S. cerevisiae deletion strains, locus YNL250W, strain rad50, stronger effect = lower value",0.963
same,normalized growth,"S. cerevisiae deletion strains, locus YNL271C, strain bni1, stronger effect = lower value",0.964
same,normalized growth,"S. cerevisiae deletion strains, locus YNL298W, strain CLA4, stronger effect = lower value",0.941
same,normalized growth,"S. cerevisiae deletion strains, locus YNL307C, strain MCK1, stronger effect = lower value",0.905 (active)
same,normalized growth,"S. cerevisiae deletion strains, locus YNL322C, strain KRE1 (second series), stronger effect = lower value",1
same,normalized growth,"S. cerevisiae deletion strains, locus YNL322C, strain KRE1, stronger effect = lower value",0.993
same,normalized growth,"S. cerevisiae deletion strains, locus YNR049C, strain mso1, stronger effect = lower value",1.01
same,normalized growth,"S. cerevisiae deletion strains, locus YNR052C, strain pop2, stronger effect = lower value",0.98
same,normalized growth,"S. cerevisiae deletion strains, locus YOL006C, strain TOP1, stronger effect = lower value",0.585
same,normalized growth,"S. cerevisiae deletion strains, locus YOL012C, strain htz1",0.819
same,normalized growth,"S. cerevisiae deletion strains, locus YOL147C, strain pex11, stronger effect = lower value",0.986
same,normalized growth,"S. cerevisiae deletion strains, locus YOR001W, strain rrp6, stronger effect = lower value",0.972
same,normalized growth,"S. cerevisiae deletion strains, locus YOR061W, strain CKA2, stronger effect = lower value",0.97
same,normalized growth,"S. cerevisiae deletion strains, locus YOR069W, strain VPS5, stronger effect = lower value",0.974
same,normalized growth,"S. cerevisiae deletion strains, locus YOR070C, strain gyp1, stronger effect = lower value",0.979
same,normalized growth,"S. cerevisiae deletion strains, locus YOR080W, strain dia2, stronger effect = lower value",1
same,normalized growth,"S. cerevisiae deletion strains, locus YOR083W, strain WHI5, stronger effect = lower value",0.941
same,normalized growth,"S. cerevisiae deletion strains, locus YOR106W, strain vam3, stronger effect = lower value",0.98
same,normalized growth,"S. cerevisiae deletion strains, locus YOR136W, strain idh2, stronger effect = lower value",0.969
same,normalized growth,"S. cerevisiae deletion strains, locus YOR144C, strain elg1, stronger effect = lower value",0.979
same,normalized growth,"S. cerevisiae deletion strains, locus YOR184W, strain ser1, stronger effect = lower value",0.875
same,normalized growth,"S. cerevisiae deletion strains, locus YOR231W, strain MKK1, stronger effect = lower value",0.926
same,normalized growth,"S. cerevisiae deletion strains, locus YOR265W, strain rbl2, stronger effect = lower value",0.995
same,normalized growth,"S. cerevisiae deletion strains, locus YOR270C, strain vph1, stronger effect = lower value",0.872
same,normalized growth,"S. cerevisiae deletion strains, locus YOR290C, strain snf2, stronger effect = lower value",0.949
same,normalized growth,"S. cerevisiae deletion strains, locus YOR316C, strain cot1, stronger effect = lower value",0.989
same,normalized growth,"S. cerevisiae deletion strains, locus YPL051W, strain arl3, stronger effect = lower value",0.982
same,normalized growth,"S. cerevisiae deletion strains, locus YPL055C, strain LGE1, stronger effect = lower value",0.88
same,normalized growth,"S. cerevisiae deletion strains, locus YPL078C, strain atp4, stronger effect = lower value",0.976
same,normalized growth,"S. cerevisiae deletion strains, locus YPL106C, strain sse1, stronger effect = lower value",0.92
same,normalized growth,"S. cerevisiae deletion strains, locus YPL240C, strain hsp82, stronger effect = lower value",0.994
same,normalized growth,"S. cerevisiae deletion strains, locus YPL241C, strain CIN2, stronger effect = lower value",0.985
same,normalized growth,"S. cerevisiae deletion strains, locus YPL256C, strain CLN2, stronger effect = lower value",0.993
same,normalized growth,"S. cerevisiae deletion strains, locus YPR119W, strain clb2, stronger effect = lower value",0.987
same,normalized growth,"S. cerevisiae deletion strains, locus YPR141C, strain kar3, stronger effect = lower value",0.996
same,normalized growth,"S. cerevisiae deletion strains, locus YPR163C, strain tif3, stronger effect = lower value",0.969
same,normalized growth,"S. cerevisiae deletion strains, locus YPR167C, strain met16, stronger effect = lower value",0.983
same,normalized growth,"S. cerevisiae deletion strains, strain wtn01, stronger effect = lower value",0.931
same,normalized growth,"S. cerevisiae strains, strain wild type, stronger effect = lower value",0.964
